The source of these data is paper PMC4336329 (PLoS ONE, 2015).

Molecules are shown by their SMILES. In all, about 310,000 compounds went through this assay and about 14,000 (4.5%) showed an effect of 50% or more. The effect is printed as a negative number. For the sample, strong results were picked, then their nearest neighbours and some compounds at random.
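Also: peak tail current of the secondary pulse compared with the same well before compound.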

human ether-à-go-go-related gene (hERG) potassium channel, sequence (Q12809 whole entry, looked up): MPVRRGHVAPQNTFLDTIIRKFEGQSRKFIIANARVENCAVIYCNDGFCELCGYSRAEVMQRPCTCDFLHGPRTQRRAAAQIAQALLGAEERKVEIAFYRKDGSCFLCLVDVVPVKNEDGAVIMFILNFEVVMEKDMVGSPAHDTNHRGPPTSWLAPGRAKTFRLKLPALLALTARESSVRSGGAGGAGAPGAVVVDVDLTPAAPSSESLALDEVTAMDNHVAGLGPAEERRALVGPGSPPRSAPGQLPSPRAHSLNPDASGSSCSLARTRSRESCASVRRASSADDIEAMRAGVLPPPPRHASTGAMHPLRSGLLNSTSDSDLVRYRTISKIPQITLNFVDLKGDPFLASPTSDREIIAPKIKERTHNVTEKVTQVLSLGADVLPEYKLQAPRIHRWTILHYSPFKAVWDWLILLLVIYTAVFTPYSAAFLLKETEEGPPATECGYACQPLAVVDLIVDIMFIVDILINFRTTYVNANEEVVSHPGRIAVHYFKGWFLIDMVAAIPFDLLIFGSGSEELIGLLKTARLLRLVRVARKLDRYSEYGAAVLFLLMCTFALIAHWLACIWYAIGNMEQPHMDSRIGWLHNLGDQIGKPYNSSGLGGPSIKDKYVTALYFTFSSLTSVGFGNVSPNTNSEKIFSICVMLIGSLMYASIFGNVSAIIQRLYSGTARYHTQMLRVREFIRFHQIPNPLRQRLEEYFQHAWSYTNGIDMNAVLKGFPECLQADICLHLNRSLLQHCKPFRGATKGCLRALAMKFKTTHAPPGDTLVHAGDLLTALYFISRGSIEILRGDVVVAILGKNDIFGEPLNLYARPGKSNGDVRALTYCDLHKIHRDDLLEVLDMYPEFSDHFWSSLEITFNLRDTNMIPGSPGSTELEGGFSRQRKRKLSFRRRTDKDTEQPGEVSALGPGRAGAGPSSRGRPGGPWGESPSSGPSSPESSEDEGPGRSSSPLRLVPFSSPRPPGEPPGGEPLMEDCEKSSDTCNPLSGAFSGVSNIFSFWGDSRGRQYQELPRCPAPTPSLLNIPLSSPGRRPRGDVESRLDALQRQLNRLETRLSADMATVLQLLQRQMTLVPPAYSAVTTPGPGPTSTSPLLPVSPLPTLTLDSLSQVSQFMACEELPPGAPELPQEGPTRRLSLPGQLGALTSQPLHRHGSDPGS

This assay has as its target human ether-à-go-go-related gene (hERG) potassium channel (human, UniProt Q12809). The experiment in a line: primary screen, population patch clamp on CHO cells stably expressing hERG; higher = less effect of the substance.
Regarding `Cc1ccc(S(=O)(=O)N(Cc2cc3ccccc3[nH]c2=O)CC2CCCO2)cc1` (centres unmarked), the “hERG current change (%, negative = inhibition) at 10uM” value was 10.5%.
`CC1N(C)c2cc(NC(=O)c3cccs3)c(P(=O)(Nc3ccc([N+](=O)[O-])cc3)N3CCOCC3)cc2C1(C)C` (centres unmarked): the “hERG current change (%, negative = inhibition) at 10uM” value is 12.2%.
The figure for `COC(=O)c1cc2c(=O)n3ccccc3nc2n(Cc2cccnc2)c1=N` is -64%; for `Cc1onc(-c2c(F)cccc2Cl)c1C(=O)c1ccccc1O` it is -0.367%; for `Cc1ncc(CN2CCC(C(=O)Nc3cccc(-c4cscn4)c3)CC2)cn1` it is -11.9%.
The figure for `CC1CC(C)(C)N2C(=O)C3(Nc4ccccc4S3)c3cccc1c32` (centres unmarked) is 22.1%; for `CCOC(=O)c1cccc(-[n+]2c(-c3ccccc3)cc(-c3ccccc3)cc2-c2ccccc2)c1.[O-][Cl+3]([O-])([O-])[O-]` it is -73.5%; for `Cn1cccc1/C=C1\SC(=S)N(NC(=O)c2ccccc2Cl)C1=O` it is 1.91%.
Take `COc1ccc(S(=O)(=O)Cc2ccc(C(=O)NCCCN3CCc4ccccc4C3)o2)cc1`: the “hERG current change (%, negative = inhibition) at 10uM” value was -51.2%.
Then `CCN(Cc1ccncc1)Cc1ccc(Br)cc1.O=C(O)C(=O)O`, with -5.38%; and `CNc1nc(N)c([N+](=O)[O-])c(NCc2ccccc2)n1`, with -1.09%.
On to `O=C1OC(c2ccc(Cl)cc2)=C/C1=C/c1cccnc1`, for which the “hERG current change (%, negative = inhibition) at 10uM” value turned out to be 23.3%.
Turning to `Cc1c(C(=O)N2CCC3(CC2)OCCO3)sc2ncnc(N3CCN(c4ccccn4)CC3)c12`, the “hERG current change (%, negative = inhibition) at 10uM” value stood at -44.2%.
The figure for `O=C(CCC1CCCN(C(=O)c2ccc3c(c2)OCO3)C1)NCc1ccc(F)c(F)c1` (centres unmarked) is -8.73%.
For `Cc1cccc(C(=O)NCC(=O)OCC(=O)N(C)CC(=O)Nc2ccccc2Cl)c1`, the “hERG current change (%, negative = inhibition) at 10uM” value is recorded as -40.5%.
For the compound `O=C(Nc1ccccc1SCC1CSc2nc3ccccc3c(=O)n21)c1ccccc1Cl` (centres unmarked), the “hERG current change (%, negative = inhibition) at 10uM” value was -70.5%.
Then `O=C(Nc1ccc(C(=O)N2CCOCC2)cc1)c1cccc(Br)c1`, with 3.11%; and `CC1Cc2ccccc2N1C(=O)CSc1nn2c(=O)c(C(C)(C)C)nnc2s1` (centres unmarked), with 0.00368%; and `O=C(COc1ccc(-c2ccccc2)cc1)NNC(=O)Nc1ccccc1`, with -2.73%.
Consider `CC(C)CCc1noc(CN2CCC(C(=O)N3CCOCC3)CC2)n1`, for which the “hERG current change (%, negative = inhibition) at 10uM” value is -6.13%.
Turning to `COc1ccccc1Oc1nc(C)c(C(C)=O)cc1C#N`, the “hERG current change (%, negative = inhibition) at 10uM” value amounted to 14.8%.
The figure for `c1ccc(C2CC(c3ccccc3)n3ncnc3N2)cc1` (centres unmarked) is -17.3%; for `NC(=O)c1nsc(C(=O)N(c2ccc3c(c2)OCO3)C(C(=O)NCC2CCCO2)c2ccc(F)cc2)c1N` (centres unmarked) it is -8.25%; for `NC(=O)c1cc(C(N)=O)nc(Cl)n1` it is 16.1%.
The figure for `O=C(NCCn1cc(SCc2ccc(F)cc2)c2ccccc21)c1c(F)cccc1F` is 9.31%; for `Cc1ccc(N(C(=O)C2CCCO2)C2C=CS(=O)(=O)C2)cc1Cl` (centres unmarked) it is -4.44%.
Then `N#Cc1ccc(-c2ccccc2)nc1Sc1ccc(F)cc1`, with 13.2%.
Consider `CCN(CCCNC(=O)c1c(C)cc(=O)oc1C)c1ccccc1`, for which the “hERG current change (%, negative = inhibition) at 10uM” value was -52.7%.
The figure for `Cc1cc(C)c2nc(-c3cccnc3)cc(C(=O)NC(C)c3cnn(C)c3C)c2c1` (centres unmarked) is -30.6%; for `COc1ccc(-c2csc(N(CCCN3CCOCC3)C(=O)CCl)n2)cc1.Cl` it is 3.28%.
The figure for `CC(NC(=O)/C(C#N)=C/c1ccc(Cl)c([N+](=O)[O-])c1)c1ccccc1` (centres unmarked) is 4.7%; for `Cc1cc(C)n2nc(SCc3ccc(F)cc3Cl)nc2n1` it is -4.5%.
The figure for `Cn1c(OCc2cccnc2)nc2c1c(=O)n(Cc1ccc(Cl)cc1)c(=O)n2C` is -51.1%; for `COC(=O)c1ccc(C(=O)OC)c(NC(=S)N2CCN(c3ccccc3)CC2)c1` it is -19.1%; for `Cc1ccc(C(=O)C2(C)C3c4cc(Br)ccc4OC(=O)C32C(=O)c2ccco2)cc1` (centres unmarked) it is 15.8%.
Consider `CCN1/C(=C\C=C\C2=[N+](CC)c3ccccc3C2(C)C)C(C)(C)c2ccccc21.[O-][Cl+3]([O-])([O-])[O-]`, for which the “hERG current change (%, negative = inhibition) at 10uM” value is recorded as -96.7%.
Take `COc1ccc(NC(=O)COC(=O)CN2C(=O)NC(C)(C)C2=O)cc1`: the “hERG current change (%, negative = inhibition) at 10uM” value is on record as 2.55%.
Then `NC(=O)COc1cccc(/C=N/NC(=O)c2ccc(-n3cccc3)cc2)c1`, with 13.5%; and `O=C(COc1ccccc1Cl)NCCNC(=O)c1cccnc1`, with -3.71%; and `CCN(CC)S(=O)(=O)c1cc(NC(=O)Cn2cnc3ccccc3c2=O)ccc1C`, with -54.8%.
Then `CC1Cc2ccccc2N1C(=O)c1cc2sccc2n1Cc1ccccc1` (centres unmarked), with 7.64%; and `CN1C2CCC1CC(NC(=O)c1cc(Cl)cc3[nH]cnc13)C2` (centres unmarked), with 4.12%; and `CCS(=O)(=O)NCc1nnc2n1-c1ccc(Cl)cc1C(c1ccccc1)=NC2`, with 12.6%.
For the compound `C/C(CC(=O)N(C(C)C)C(C)C)=N\NC(=O)COc1ccc(Br)cc1Br`, the “hERG current change (%, negative = inhibition) at 10uM” value is reported as -51.3%.
In the case of `Cc1ccc(Cn2c(=N)c(C#N)cc3c(=O)n4cccc(C)c4nc32)cc1`, the “hERG current change (%, negative = inhibition) at 10uM” value stood at -13%.
With `Cc1ccc(CNc2ccc3c(c2)ncn3C(C)C)cc1`, the “hERG current change (%, negative = inhibition) at 10uM” value is recorded as -78.3%.
The figure for `CCN1CCCC1CNC(=O)CN(C)S(=O)(=O)c1ccc(Cl)cc1` (centres unmarked) is -21.6%.
Then `Cl.Clc1c(OCCCn2ccnc2)ccc2ccccc12`, with -31.9%; and `Cc1ccc(-c2nc(CSCC(=O)NCc3cccnc3)c(C)o2)cc1`, with -15.3%; and `COc1ccc(C(CNC(=O)Nc2ccccc2)N2CCN(C)CC2)cc1` (centres unmarked), with -12.8%.
Then `c1ccc2c(CNC3CCCCCC3)c[nH]c2c1`, with -20.8%.
On to `CC(C)=C1C2CCC1C(C(=O)Nc1cc(C)cc(C)c1)C2C(=O)O` (centres unmarked), for which the “hERG current change (%, negative = inhibition) at 10uM” value is given as 14%.
Then `Cc1nc2c(c(C)nn2-c2ccccc2)c(C)c1CCC(=O)NCCCOC(C)C`, with -34.7%.
Regarding `CC(C)c1ccc(S(=O)(=O)N2CCC(C(=O)NCC3(N(C)C)CCCCC3)CC2)cc1`, the “hERG current change (%, negative = inhibition) at 10uM” value is on record as -54.4%.
`N=c1c2c(-c3ccccc3)c(-c3ccccc3)n(Cc3ccccc3)c2ncn1CCO`: the “hERG current change (%, negative = inhibition) at 10uM” value was -37.6%.
The figure for `Cc1nc(NCCN)c(C#N)c2c1COC(C)(C)C2` is 16%.
The figure for `O=C(CN1CCN(Cc2ccccc2Cl)C1=O)NCc1cccnc1` is -1.97%; for `COc1cccc(CNS(=O)(=O)c2c(C)nc3sccn3c2=O)c1` it is -13.6%; for `O=C(O)C(=O)O.O=C(c1ccccc1)c1ccc(OCCCCN2CCCCC2)cc1` it is -52.6%.
As for `O=C(Cc1cn2ccsc2n1)Nc1nc2c(s1)CCCC2`, the “hERG current change (%, negative = inhibition) at 10uM” value is reported as -0.221%.
Then `CC(=O)c1cccc(CN2CCCC(CCC(=O)NCc3ccccc3F)C2)c1` (centres unmarked), with -48.5%; and `COc1ccc(-c2nc(C(=O)NCC3CCCO3)cc3c2[nH]c2ccccc23)cc1` (centres unmarked), with -2.81%.
Then `CCN(CC)CCN(Cc1cc2cccc(C)c2[nH]c1=O)C(=S)Nc1ccccc1`, with -66.2%.
Then `CSCCC(NC(=O)c1ccc([N+](=O)[O-])cc1Cl)C(=O)OCC(=O)NCCCc1ccccc1` (centres unmarked), with -57.8%.
With `Cc1cccc(Oc2cnn(C(C)(C)C)c(=O)c2Cl)c1`, the “hERG current change (%, negative = inhibition) at 10uM” value is -10%.
Then `CCOS(=O)(=O)[O-].CC[n+]1c(/C=C/Nc2ccccc2)oc2ccc(OC)cc21`, with -77.2%; and `CC(Sc1ccc([N+](=O)[O-])cn1)C(=O)Nc1nccs1` (centres unmarked), with -5.58%.
Turning to `CCC(C)(C)NC(=O)C(c1ccc(OC)cc1)N(CCOC)C(=O)CCC(=O)Nc1nccs1` (centres unmarked), the “hERG current change (%, negative = inhibition) at 10uM” value was 0.428%.
For the compound `O=C(C1CC(=O)N(c2ccc(F)cc2)C1)N1CCCCCC1` (centres unmarked), the “hERG current change (%, negative = inhibition) at 10uM” value stood at -6.27%.
Then `O=C(Cc1ccccc1)Nc1ccc2oc(-c3ccncc3)nc2c1`, with 0.815%; and `CCOC(=O)C1CCN(C(=O)CN(c2cc(Cl)ccc2OC)S(=O)(=O)c2ccccc2)CC1`, with -67%; and `O=P(C1=C(N2CCOCC2)/C(=C\c2ccccc2)CC1)(N1CCOCC1)N1CCOCC1`, with -25.3%.
Then `COc1ccc(C(=O)NCCN2C(=O)S/C(=C\c3cccnc3)C2=O)c(OC)c1OC`, with -9.86%.
In the case of `CCCOC(=S)NC(=O)c1sc2ccccc2c1Cl`, the “hERG current change (%, negative = inhibition) at 10uM” value was 12.3%.
Then `CC(OC(=O)CCc1c[nH]c2ccccc12)C(=O)c1ccccc1` (centres unmarked), with -17.8%; and `O=S1(=O)CCC(N=Nc2c(O)n(Cc3ccccc3)c3ccccc23)C1` (centres unmarked), with -25.1%.
The figure for `COc1ccc(OCC(=O)OCC(=O)NCc2ccco2)cc1` is -4.81%; for `CSc1ccccc1NC(=O)CN(C1CCCCC1)S(C)(=O)=O` it is -1.49%.
On to `COc1ccc(CN2CC(=O)N3[C@H]4c5ccccc5OC[C@@H]4[C@H](c4ccccc4)[C@]3(C)C2=O)cc1`, for which the “hERG current change (%, negative = inhibition) at 10uM” value is on record as 15.3%.
In the case of `COC(=O)Nc1ccc(S(=O)(=O)N2CCC(C(=O)N(C)C3CCCCC3)CC2)cc1`, the “hERG current change (%, negative = inhibition) at 10uM” value is recorded as 9.22%.
Then `COc1cccc(C(=O)C2CCCN(Cc3cn[nH]c3C3CCCCC3)C2)c1` (centres unmarked), with -32.1%.
For the compound `COc1ccc(Br)cc1/C(C)=N/NC1=NCCN1.Cl`, the “hERG current change (%, negative = inhibition) at 10uM” value is given as -26.7%.
Then `CCN(CC)CCn1c(NCc2ccc(OC)cc2)nc2ccccc21`, with -65.5%; and `O=C(CN1CCN(S(=O)(=O)c2ccc(F)cc2)CC1)Nc1ccc(Cl)cn1`, with -62.7%; and `CCOc1ccc(-c2c(C(=O)N/N=C/c3cccnc3)nnn2-c2nonc2N)cc1`, with 9.94%.
Then `Cc1ccc(NC(=O)Cn2cc(C=O)c3ccccc32)cc1`, with 17.5%; and `N#CC1(NC(=O)CN2c3cccc4cccc(c34)S2(=O)=O)CCCCC1`, with 14.9%; and `O=S(=O)(Nc1cccnc1)c1ccc(F)cc1`, with 16.6%.
The figure for `CCCNC(=O)CN1CCC(c2nc3ccccc3[nH]2)CC1` is 15.6%; for `COc1ccc(Cl)cc1NC(=S)NNC(=O)c1cccnc1` it is 36.9%.
For the compound `O=C(O)c1cc(-c2ccc(Cl)cc2)n(-c2ccc(Cl)cc2)n1`, the “hERG current change (%, negative = inhibition) at 10uM” value came out at 38.2%.
Take `Cc1cc(NC(=O)c2c(-c3c(Cl)cccc3Cl)noc2C)n(C)n1`: the “hERG current change (%, negative = inhibition) at 10uM” value worked out at 16%.
